Source: PubChem (National Center for Advancing Translational Sciences (NCATS))
VACV Venus inh = inhibitors of vaccinia virus (Venus reporter); Vaccinia virus Venus reporter expression, fluorescence; Potency, µM (titrated, usually from 36.5 µM), for the others: top-dose activity change, negative = inhibition, actives largely listed as inhibitors; 0.46% of 330,000 active; AID 720580; calls by dose curve; tested in A549 cells; note: potency is the fitted concentration of half-maximal effect; nearly all actives have a fitted effect of over 30% in size
Vaccinia mCherry = vaccinia inhibition (mCherry reporter); Vaccinia virus mCherry reporter infection, fluorescence; Potency, µM (series often up to 36.5 µM), for inactives: at the top dose activity change, negative = inhibition, actives largely listed as inhibitors; 0.63% of 310,000 active; calls by dose curve; tested in A549 cells; note: potency is the fitted concentration of half-maximal effect; nearly all actives have a fitted effect of over 35% in size
HCMV inh = inhibitors of human cytomegalovirus. HFF cells, HCMV-luciferase reporter, 72 h; active compounds read low. AID 1259415. 4.5% of 410,000 active. activity change, negative = inhibition, % at 57.5 µM; in the data active = activity change below about -60%; inconclusive = no clear call, values can overlap the other calls; inactive = above about -39%
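Luciferase read-out from HCMV-luciferase-infected HFFs (MOI 1 PFU/cell) 72 h post infection at 37C; compounds added after 16 h cell attachment; activity normalized between buffer-only basal and Salinomycin (10uM) inhibitor controls.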
Sm TGR inh = inhibitors of Schistosoma mansoni thioredoxin glutathione reductase. 3% of 360,000 active. Q962Y6. AID 485364. Potency, µM (top dose mostly 114 µM), for inactives: at the highest dose activity change, negative = inhibition, actives largely listed as inhibitors. purified TGR, DTNB reduction, TNB absorbance 405 nm; note: potency is the fitted concentration of half-maximal effect; nearly all actives have a fitted effect of over 60% in size
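Kinetic colorimetric format: TGR-catalysed, NADPH-driven DTNB reduction monitored via TNB absorbance. Enzyme dispensed at 20 nM; compound exposure 15 min at room temperature before reaction start.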
HCV inhibitor = HCV inhibition; Huh7.5.1 HCVcc-Cre infection, luciferase reporter, 44 h; Potency, µM (top dose mostly 41.8 µM), for inactives: top-dose activity change, negative = inhibition, actives largely listed as inhibitors; 3.4% of 340,000 active; AID 651820; note: potency is the fitted concentration of half-maximal effect
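Compounds are dispensed onto cells plated 4 h earlier at 1,000 per well, with HCVcc-Cre virus (about 0.5 moi) added next. Following 44 h of culture, luminescent signal is measured for 15 sec after 15 min with substrate at room temperature.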
FMDV antiviral = blocks foot and mouth disease virus. AID 1159524. 1.2% of 410,000 active. FMDV antiviral cell-based qHTS. Potency, µM (highest dose often 57.9 µM), inactives show top-dose activity change, negative = inhibition, usual class: inhibitors; calls by dose curve; tested in HEK293T cells; note: read-out not given here; potency is the fitted concentration of half-maximal effect; nearly all actives have a fitted effect of over 45% in size
Numbers without * were called inactive; [ ] = another dose, or the depositor's remark. Sampled rows, rich in hits. Any-hit rate of the full collection: about 9.3%. Unless noted, calls come from the whole dose curve; as a rule, active = well fitted curve in the direction sought with a large enough effect; inconclusive = small, poorly fitted or top-dose-only effect, or another doubt; inactive = no such curve, though single readings can be large; an effect the other way counts as inactive or inconclusive. % is set by controls: 0 for no effect and ±100 for the full control effect.

How did O=C(CN1CCN(c2ccccc2)CC1)N1N=CCC1c1ccccc1 (configuration not stated) do in these assays?
VACV Venus inh: -11%; HCMV inh: -7; Sm TGR inh: 2%; HCV inhibitor: inconclusive; FMDV antiviral: -4%

What do the screens show for `COc1ccc2o/c(=N\O)c(C(=O)Nc3ccc(C)cc3)cc2c1`?
VACV Venus inh: inconclusive; Vaccinia mCherry: -17%; HCMV inh: 16; Sm TGR inh: 0%; HCV inhibitor: 10µM*; FMDV antiviral: 20%

Results for COc1ccc(Br)cc1CN1CCCC(C(=O)N2CCCCCC2)C1 (configuration not stated) ?
VACV Venus inh: -26%; HCMV inh: -14; Sm TGR inh: 29%; HCV inhibitor: 3.2µM*; FMDV antiviral: inconclusive

Results for CC1=C/C(=N\NC(=S)Nc2cccnc2)CC(C)(C)C1 ?
VACV Venus inh: -9%; Vaccinia mCherry: 2%; HCMV inh: -72*; Sm TGR inh: 3%; HCV inhibitor: -14%; FMDV antiviral: 0%

How did Cc1ccccc1NC(=O)CCc1c(C)nc2c(c1C)c(=O)n(C)c(=O)n2C do in these assays?
VACV Venus inh: 5%; Vaccinia mCherry: 2%; HCMV inh: -2; Sm TGR inh: 3%; FMDV antiviral: -18%

How did CC(C)(CCl)C(=O)Nc1ccc(C(F)(F)F)cc1 do in these assays?
VACV Venus inh: -13%; Vaccinia mCherry: -14%; HCMV inh: -76*; Sm TGR inh: -18%; HCV inhibitor: 5%; FMDV antiviral: 6%

Results for CCOC(=O)N1CCc2c(sc3c2c(=O)n(-c2ccc(Cl)cc2)c(=O)n3CC(=O)c2ccc(F)cc2)C1 ?
VACV Venus inh: -11%; Vaccinia mCherry: -16%; HCMV inh: 2; Sm TGR inh: -17%; FMDV antiviral: -6%

What do the screens show for `CCOC(=O)C1=CN(CC)S(=O)(=O)NC1c1ccccc1` (configuration not stated)?
VACV Venus inh: -6%; Vaccinia mCherry: -29%; HCMV inh: -82*; HCV inhibitor: -18%[8.37 µM]; FMDV antiviral: 0%

How did Cc1ccc(C(=O)NS(=O)(=O)c2ccc(C)cc2)cc1 do in these assays?
HCMV inh: -17; Sm TGR inh: 19%; HCV inhibitor: 8%; FMDV antiviral: -2%

Results for O=C(CN(c1ccc([N+](=O)[O-])cc1)S(=O)(=O)c1ccccc1)N1CCCCC1 ?
VACV Venus inh: -9%; Vaccinia mCherry: -12%; HCMV inh: -19; Sm TGR inh: -14%; HCV inhibitor: 14%; FMDV antiviral: 24%

What do the screens show for `Cc1ccc2oc(-c3cc(NC(=O)c4oc5ccccc5c4C)ccc3Cl)nc2c1`?
VACV Venus inh: -3%; Vaccinia mCherry: 6%; HCMV inh: 4; Sm TGR inh: 7%; FMDV antiviral: 24%

What do the screens show for `Cc1ccc(-n2c(SCC(=O)N/N=C/c3c(C)nn(-c4ccccc4)c3C)nc3ccccc3c2=O)cc1`?
VACV Venus inh: -14%; Vaccinia mCherry: inconclusive; HCMV inh: -63*; Sm TGR inh: -4%; HCV inhibitor: inconclusive; FMDV antiviral: 0%

Results for Cc1cc(C)cc(OCC(=O)Nc2cccc(-c3nc4ccccc4[nH]3)c2)c1 ?
VACV Venus inh: -11%; Vaccinia mCherry: -12%; HCMV inh: 25; Sm TGR inh: 10%; FMDV antiviral: 14%

Results for Cc1ccc(S(=O)(=O)N2CCN=C2SCc2ccc(Cl)c(Cl)c2)cc1 ?
VACV Venus inh: 0%; Vaccinia mCherry: -3%; HCMV inh: 19; Sm TGR inh: -2%; HCV inhibitor: 8%; FMDV antiviral: -13%

Results for Nc1nc(N)c2cc(S(=O)(=O)c3ccc4ccccc4c3)ccc2n1 ?
VACV Venus inh: inconclusive; Vaccinia mCherry: inconclusive; HCMV inh: -82*; FMDV antiviral: -17%

What do the screens show for `Cc1ccc(/C=C/C(=O)c2ccc(C)cc2)cc1`?
HCMV inh: 17; Sm TGR inh: 3%; HCV inhibitor: 6%; FMDV antiviral: 56%
